Source: PubChem BioAssay
HCV inhibitor: blocks hepatitis C virus; Huh7.5.1 HCVcc-Cre infection, luciferase reporter, 44 h; Potency, µM (doses to about 41.8 µM), for inactives: at the top dose activity change, negative = inhibition, hits mostly inhibitors; 340,000 tested, 3.4% active; also: potency is read from the fitted curve at half-maximal effect
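Infectious HCVcc-Cre (~0.5 moi) was added to cells just after compound, with cells seeded 4 h earlier at 1,000 per well. Luciferase activity after 44 h culture reported infection; substrate was incubated 15 min at room temperature before reading.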
Vaccinia mCherry: vaccinia inhibition (mCherry reporter); 310,000 tested, 0.63% active; Vaccinia virus mCherry reporter infection, fluorescence; Potency, µM (doses to about 36.5 µM), for the others: top-dose activity change, negative = inhibition, actives largely listed as inhibitors; calls by dose curve; tested in A549 cells; also: potency is read from the fitted curve at half-maximal effect; nearly all actives have a fitted effect of over 35% in size
FMDV antiviral: blocks foot and mouth disease virus; Potency, µM (highest dose often 57.9 µM), for inactives: top-dose activity change, negative = inhibition, actives largely listed as inhibitors; FMDV antiviral cell-based qHTS; 410,000 tested, 1.2% active; calls by dose curve; tested in HEK293T cells; also: read-out not given here; potency is read from the fitted curve at half-maximal effect; nearly all actives have a fitted effect of over 45% in size
Sm TGR block: S. mansoni TGR enzyme inhibition; Q962Y6; purified TGR, DTNB reduction, TNB absorbance 405 nm; Potency, µM (series often up to 114 µM), inactives show at the top dose activity change, negative = inhibition, usual class: inhibitors; 360,000 tested, 3% active; AID 485364; also: potency is read from the fitted curve at half-maximal effect; nearly all actives have a fitted effect of over 60% in size
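Kinetic colorimetric format: TGR-catalysed, NADPH-driven DTNB reduction monitored via TNB absorbance. Enzyme dispensed at 20 nM; compound exposure 15 min at room temperature before reaction start.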
HCMV antiviral: blocks human cytomegalovirus replication; HFF cells, HCMV-luciferase reporter, 72 h; active compounds read low; activity change, negative = inhibition, % at 57.5 µM; 410,000 tested, 4.5% active; AID 1259415; in the data active = activity change below about -60%; inconclusive = no clear call, values can overlap the other calls; inactive = above about -39%
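Two-dose cell screen: HFF monolayers treated with compounds and infected with luciferase-expressing HCMV at 1 PFU/cell, 72 h at 37C, then lysed for luciferase measurement.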
VACV Venus inh: vaccinia inhibition (Venus reporter); Vaccinia virus Venus reporter expression, fluorescence; Potency, µM (doses to about 36.5 µM), inactives show at the top dose activity change, negative = inhibition, usual class: inhibitors; 330,000 tested, 0.46% active; calls by dose curve; tested in A549 cells; also: potency is read from the fitted curve at half-maximal effect; nearly all actives have a fitted effect of over 30% in size
Numbers without * were called inactive; i = inactive; ? = inconclusive; . = no result shown; ! = not active in a repeat; [ ] = another dose, or the depositor's remark. A selection: hits, their analogues and other compounds. The true share with any hit is near 9.3%. Unless noted, calls follow the shape of the dose curve; as a rule, active = well fitted curve in the direction sought with a large enough effect; inconclusive = small, poorly fitted or top-dose-only effect, or another doubt; inactive = no such curve, though single readings can be large; an effect the other way counts as inactive or inconclusive. % is scaled to controls: 0 for no effect and ±100 for the full control effect.

SMILES | HCV inhibitor | Vaccinia mCherry | FMDV antiviral | Sm TGR block | HCMV antiviral | VACV Venus inh
Cc1ccc(/C=C2/C(=O)ON=C2c2ccccc2)o1 | 22% | . | ? | 5µM* | 28 | .
Cc1ccc(Cl)cc1-n1ncc2c(N3CCN(Cc4ccccc4)CC3)ncnc21 | . | ? | 3.2µM* | -1% | -35 | -23%
Nc1cc(S(=O)(=O)N2CCCCC2)ccc1Oc1ccc(Cl)cc1 | ? | . | ? | 3% | -66* | .
CN(C)CCCN(C(=O)c1ccco1)c1nc2ccc(Cl)cc2s1 | 25µM* | -17% | -17% | 9% | -10 | ?
O=C(O)c1cccc(NC(=S)NC(=O)c2ccc(-c3ccc(Cl)cc3)o2)c1 | 20% | -9% | 19% | 20µM* | 15 | -16%
CCCCN(C)CCCNC(=O)Cn1ncc2c3ccccc3n(Cc3ccccc3F)c2c1=O | . | ? | 0% | -10% | -105* | ?
CC1=C(c2ccc(C)cc2)S(=O)(=O)N(CC(=O)O)C1=O | . | -3% | -12% | 9% | 35 | 0%
CC(=O)c1cccc(NC(=O)/C=C/c2ccc([N+](=O)[O-])s2)c1 | ? | -6% | ? | 4% | -96* | 2%
CCCc1cc(=O)oc2cc3oc(C)c(C)c3cc12 | 22µM* | -7% | -6% | 3% | -11 | 11%
Cc1c(C(=O)NCCN(C)C)oc2c1-c1nn(Cc3cccc(Cl)c3)cc1CC2 | . | -6% | -15% | 2% | -68* | -4%
COc1cccc(-c2cnc(C(O)c3ccc(-c4ccccc4)cc3)[nH]2)c1 (stereo unspecified) | . | i | 2% | . | 20 | -2%
Cc1ccc(CN(C(=O)Cn2nnc3ccccc32)C(C(=O)NCc2ccco2)c2cccs2)cc1 (stereo unspecified) | ? | . | 20% | 0% | 8 | -21%
Nc1ccc(Cl)cc1C(=O)c1ccccc1 | 12% | i | 15% | 14% | -22 | -8%
NNC(=O)c1cc2ccccc2cc1O | 36% | -22% | 6.3µM* | 0% | -74* | -8%
CC1CCCN(CCCNC(=O)c2ccc3c(c2)N(Cc2cccc(Cl)c2)C(=O)c2ccccc2S3=O)C1 (stereo unspecified) | . | -14% | -1% | . | -81* | ?
CC(C)CN(CCNC(=O)c1cc(=O)[nH]c2ccc(S(=O)(=O)N3CCCCCC3)cc12)CC(C)C | . | -11% | -6% | 12% | -19 | -4%
O=C(NCCC(=O)N1CCN(C(=O)c2ccco2)CC1)c1ccccc1Cl | 3% | i | -12% | . | -17 | -7%
Cn1c(=O)c([N+](=O)[O-])c(Cl)c2ccccc21 | 7.9µM* | -14% | 14µM* | 0.45µM* | -71* | -4%
Clc1ccccc1OCc1nn[nH]n1 | 13% | . | 5% | 8% | -3 | .
CN(C)S(=O)(=O)c1cc(NC(=O)CSc2nn(-c3ccc(Cl)cc3)c(=S)s2)ccc1Cl | 6.3µM* | ? | ? | -2% | -85* | ?
O=c1oc2cc(OCCO)ccc2c2c1CCCC2 | -10% | . | 16% | -17% | -4 | .
CCOc1ccc(NC(=O)c2cc3cc(C)ccc3n2C)cc1 | . | -7% | 5% | 5% | -27 | -14%
O=C(NN=C(c1ccccc1)c1ccccn1)c1ccccc1 | 2.5µM* | 2µM* | -14% | . | -98* | ?
O=c1[nH]c(=O)n(Cc2ccccc2)c2c1C(C(F)(F)F)(C(F)(F)F)N=C(c1ccco1)N2 | -1% | . | ? | -23% | 2 | .
Cc1ccc(C2c3sc(=O)[nH]c3SC3C4CC(C5C(=O)N(C(C)C(=O)O)C(=O)C45)C23)cc1 (stereo unspecified) | 6% | -9% | -12% | 1% | -3 | -9%
SMILES | HCV inhibitor | Vaccinia mCherry | FMDV antiviral | Sm TGR block | HCMV antiviral | VACV Venus inh
CCC1NC(=O)c2cc(S(N)(=O)=O)c(Cl)cc2N1 (stereo unspecified) | 13% | -11% | -6% | 1% | 0 | -11%
CC(=O)N1CCN(c2csc3ccc(F)cc3c2=O)CC1 | . | -13% | 30% | 89µM* | 11 | -17%
CCc1cccc(OCC(=O)Nc2ccc(C)c(S(=O)(=O)N3CCCCCC3)c2)c1 | 8.9µM* | ? | ? | 4% | -15 | -14%
Cc1csc2nc(COC(=O)c3ccccc3NC(=O)c3cccc(Br)c3)cc(=O)n12 | . | ? | -18% | -1% | -28 | ?
CCC(=O)Nc1ccc(/C(C)=N\NC(=O)c2ccc(C)s2)cc1 | 2% | i | -16% | 6% | -23 | -7%
CCOc1ccccc1NC(=O)c1ccc(NC(=O)c2ccco2)cc1 | 10µM* | . | ? | -22% | ? | -22%
NC(=O)c1ccc(SCC(=O)OCC(=O)N2CCN(C(=O)c3ccco3)CC2)c([N+](=O)[O-])c1 | 28% | i | -2% | -23% | 7 | -15%
NS(=O)(=O)c1ccc(NC(=O)CCC(=O)c2ccc(Cl)s2)cc1 | 8% | -12% | 10% | -5% | -95* | 0%
CCOc1cc(N)c(Cl)cc1C(=O)NCC1CN(Cc2ccc(F)cc2)CCO1 (stereo unspecified) | ? | -24% | -14% | . | -66*! | -13%
Cc1ccc(-n2nc3c(N4CCC(C(=O)N5CCCCC5)CC4)nnc(C)c3c2C)cc1 | . | -30% | -20% | -7% | -39 | -25%
COc1cccc(NC(=O)c2ccc(-c3ccc([N+](=O)[O-])cc3)o2)c1 | -24% | -5% | -13% | 25µM* | ? | -18%
O=C1NC(=S)N/C1=C/c1ccc2ccccc2c1 | 8% | . | 29% | 4% | 1 | .
Cc1ccccc1COn1nnc2ccc(S(=O)(=O)N3CCOCC3)cc21 | 6% | 4.5µM* | ? | 4% | -19 | 7.9µM*
Cc1cc(C)cc(NC(=O)Nc2ccccc2OCc2cc(=O)n3ccccc3n2)c1 | . | -6% | 35% | 5% | 30 | -22%
Cc1ccc(Nc2nc(-c3c(C)nc4ccccn34)cs2)cc1 | ? | ? | 25µM* | 5% | -101* | 10µM*
CN(C(=O)c1ccc(-c2ccccc2)cc1)C1CCCCC1 | -20% | -17%[7.34 µM] | 24% | . | -4 | 5%[7.34 µM]
COc1ccc(OC)c2c1C(=O)c1ccccc1C2=O | -14% | -5% | -3% | -2% | 19 | 77%
Cc1ccc(-c2nnc(NCc3ccccc3)c3ccccc23)cc1 | 11µM* | -11% | ? | 0% | -32 | -3%
N#Cc1ccc(NC(=S)N2CCC3CC2c2cc(-c4ccc5c(c4)OCO5)ccc23)cc1 (stereo unspecified) | . | i | 3% | . | -10 | -14%
